# Measurements as given in PubChem BioAssay (EPA / NIEHS).
# Inconclusive results are not listed. Activity calls are given as the source filed them. The calls were made as follows: active = hit-call score of the fitted dose curve at least 0.9, where 1 is the maximum; inconclusive = response in the unintended direction; inactive = score below 0.9.
# Legend:
# [1] = target: rat Neurokinin-1 Receptor (NK1), Tacr1 (gene 24807) (UniProt P14600); test: NVS_GPCR_rNK1: NovaScreen (NVS) G Protein-Coupled Receptor Assay for rat Neurokinin-1 Receptor (NK1) (AID 2283309)
# Outline: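 Rat submaxillary gland membranes; radioligand displacement read by filter-based scintillation counting after 1 h. Primary screen in duplicate at 25 uM; actives retested in concentration series; loss of binding fitted versus DMSO.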
# [2] = target: human Neonicotinoid receptor (NNR), CHRNA2 (gene 1135) (UniProt Q15822); test: NVS_LGIC_hNNR_NBungSens: NovaScreen (NVS) Ligand-Gated Ion Channel Assay for human Neonicotinoid receptor (NNR) (AID 2283313)
# Outline: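 Radioligand displacement on human neuroblastoma membranes, 2 h, filter-based scintillation counting. Primary screen in duplicate at 25 uM; chemicals passing threshold (e.g. 30% inhibition) run singleton concentration-response to 50 uM; loss of binding fitted versus DMSO.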
# [3] = target: rat Neurotensin Receptor (NTS), Ntsr1 (gene 366274) (UniProt P20789); test: NVS_GPCR_rNTS: NovaScreen (NVS) G Protein-Coupled Receptor Assay for rat Neurotensin Receptor (NTS) (AID 2283308)
# Outline: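 Rat forebrain membranes; radioligand binding with competitive displacement, read by filter-based scintillation counting 1 h after dosing. Primary screen in duplicate at 25 uM; actives (e.g., 30% inhibition) rerun in concentration-response up to 50 uM, loss-of-signal versus DMSO.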
# [4] = target: rat Gamma-Aminobutyric Acid Type B Receptor (GABBR), Gabbr1 (gene 81657) (UniProt Q9Z0U4); test: NVS_GPCR_rGABBR: NovaScreen (NVS) G Protein-Coupled Receptor Assay for rat Gamma-Aminobutyric Acid Type B Receptor (GABBR) (AID 2283301)
# Outline: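 Radioligand displacement on rat cortical membranes, 1 h, filter-based scintillation counting. Primary screen at 25 uM in duplicate; compounds passing threshold re-tested in concentration-response up to 50 uM; loss of binding fitted against DMSO.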
# [5] = target: rat Opioid Receptor, Non-selective Sodium (Na+) Binding, Oprm1 (gene 25601) (UniProt P33535); test: NVS_GPCR_rOpiate_NonSelectiveNa: NovaScreen (NVS) G Protein-Coupled Receptor Assay for rat Opioid Receptor, Non-selective Sodium (Na+) Binding (AID 2283311)
# Outline: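 Rat forebrain membranes, radioligand displacement with filter scintillation counting, 1.5 h incubation. Screened in duplicate at 25 µM; hits then run in concentration-response up to 50 µM; loss of binding fitted versus DMSO.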
# [6] = target: rat Histamine Receptor (H3), Hrh3 (gene 85268) (UniProt Q9QYN8); test: NVS_GPCR_rH3: NovaScreen (NVS) G Protein-Coupled Receptor Assay for rat Histamine Receptor (H3) (AID 2283303)
# Outline: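 Rat forebrain membranes incubated 1 h with compound; radioligand displacement measured by filter-based scintillation counting. Single-concentration duplicates at 25 µM, then concentration-response up to 50 µM, relative to DMSO.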
# [7] = target: rat Somatostatin Receptor (SST), Sstr1 (gene 25033) (UniProt P28646); test: NVS_GPCR_rSST: NovaScreen (NVS) G Protein-Coupled Receptor Assay for rat Somatostatin Receptor (SST) (AID 2283314)
# Outline: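 Rat forebrain membranes; radioligand displacement read by filter-based scintillation counting 1 h after dosing. Primary screen in duplicate at 25 uM. Actives (e.g., 30% inhibition) were rerun as concentration-response to 50 uM max and fitted against DMSO.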
# Chain of rat Neurotensin Receptor (NTS), Ntsr1 (gene 366274) (P20789 whole entry, looked up): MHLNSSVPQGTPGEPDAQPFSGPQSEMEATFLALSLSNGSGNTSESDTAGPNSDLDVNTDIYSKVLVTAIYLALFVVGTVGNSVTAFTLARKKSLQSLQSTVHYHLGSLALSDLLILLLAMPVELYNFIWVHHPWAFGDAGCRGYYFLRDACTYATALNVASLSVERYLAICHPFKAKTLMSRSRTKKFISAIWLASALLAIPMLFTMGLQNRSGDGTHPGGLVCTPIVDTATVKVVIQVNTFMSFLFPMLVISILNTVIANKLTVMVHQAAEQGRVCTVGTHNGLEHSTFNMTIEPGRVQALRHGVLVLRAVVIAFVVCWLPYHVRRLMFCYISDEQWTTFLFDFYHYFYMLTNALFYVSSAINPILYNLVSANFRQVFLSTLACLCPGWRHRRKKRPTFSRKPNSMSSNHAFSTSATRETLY
# Chain of rat Somatostatin Receptor (SST), Sstr1 (gene 25033) (P28646 whole entry, looked up): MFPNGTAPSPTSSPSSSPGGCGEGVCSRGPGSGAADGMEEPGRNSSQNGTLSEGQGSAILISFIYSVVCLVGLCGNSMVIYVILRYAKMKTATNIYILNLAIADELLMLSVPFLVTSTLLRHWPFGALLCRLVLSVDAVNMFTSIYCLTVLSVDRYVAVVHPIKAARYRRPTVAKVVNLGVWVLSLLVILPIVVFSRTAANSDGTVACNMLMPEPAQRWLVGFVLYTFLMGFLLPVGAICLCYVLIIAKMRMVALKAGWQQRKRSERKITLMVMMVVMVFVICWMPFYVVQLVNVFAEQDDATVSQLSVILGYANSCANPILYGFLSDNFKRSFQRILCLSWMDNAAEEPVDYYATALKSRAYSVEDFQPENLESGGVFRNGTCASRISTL
# Chain of rat Gamma-Aminobutyric Acid Type B Receptor (GABBR), Gabbr1 (gene 81657) (Q9Z0U4 whole entry, looked up): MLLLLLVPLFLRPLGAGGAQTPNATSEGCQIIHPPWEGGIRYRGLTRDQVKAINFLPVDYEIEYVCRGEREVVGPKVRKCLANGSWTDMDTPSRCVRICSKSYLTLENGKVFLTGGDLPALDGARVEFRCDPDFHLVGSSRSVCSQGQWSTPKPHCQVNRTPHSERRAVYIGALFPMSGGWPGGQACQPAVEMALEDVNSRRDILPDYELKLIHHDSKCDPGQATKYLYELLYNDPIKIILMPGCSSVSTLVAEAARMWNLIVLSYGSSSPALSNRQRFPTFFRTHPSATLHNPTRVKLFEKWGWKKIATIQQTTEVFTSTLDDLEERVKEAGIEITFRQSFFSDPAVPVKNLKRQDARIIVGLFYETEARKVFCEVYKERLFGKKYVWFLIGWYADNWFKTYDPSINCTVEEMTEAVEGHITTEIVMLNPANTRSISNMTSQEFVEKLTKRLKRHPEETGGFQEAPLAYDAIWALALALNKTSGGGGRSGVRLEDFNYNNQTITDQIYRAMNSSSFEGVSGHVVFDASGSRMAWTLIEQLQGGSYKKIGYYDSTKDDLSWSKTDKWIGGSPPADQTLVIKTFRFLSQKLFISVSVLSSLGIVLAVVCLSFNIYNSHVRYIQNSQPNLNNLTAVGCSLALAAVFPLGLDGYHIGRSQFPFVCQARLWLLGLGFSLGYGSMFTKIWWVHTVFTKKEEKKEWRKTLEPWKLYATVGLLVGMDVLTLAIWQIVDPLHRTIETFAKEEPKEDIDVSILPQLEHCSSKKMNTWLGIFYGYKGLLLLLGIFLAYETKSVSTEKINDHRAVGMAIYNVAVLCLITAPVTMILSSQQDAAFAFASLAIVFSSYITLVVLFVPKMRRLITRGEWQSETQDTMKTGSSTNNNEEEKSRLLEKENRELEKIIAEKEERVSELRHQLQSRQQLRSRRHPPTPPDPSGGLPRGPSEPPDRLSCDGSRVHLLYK
# Chain of rat Neurokinin-1 Receptor (NK1), Tacr1 (gene 24807) (P14600 whole entry, looked up): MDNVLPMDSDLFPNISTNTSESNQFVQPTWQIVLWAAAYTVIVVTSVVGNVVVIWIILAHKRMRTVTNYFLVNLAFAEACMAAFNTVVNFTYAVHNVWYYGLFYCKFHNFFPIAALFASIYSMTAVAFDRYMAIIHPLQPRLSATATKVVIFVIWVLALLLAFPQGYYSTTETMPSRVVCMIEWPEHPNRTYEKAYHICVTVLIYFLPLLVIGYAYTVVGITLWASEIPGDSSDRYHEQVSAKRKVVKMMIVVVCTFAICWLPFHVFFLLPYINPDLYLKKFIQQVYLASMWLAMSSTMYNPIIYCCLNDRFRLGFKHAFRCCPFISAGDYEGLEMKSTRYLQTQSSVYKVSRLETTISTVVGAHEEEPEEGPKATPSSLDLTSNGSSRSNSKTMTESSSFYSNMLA
# Chain of rat Histamine Receptor (H3), Hrh3 (gene 85268) (Q9QYN8 whole entry, looked up): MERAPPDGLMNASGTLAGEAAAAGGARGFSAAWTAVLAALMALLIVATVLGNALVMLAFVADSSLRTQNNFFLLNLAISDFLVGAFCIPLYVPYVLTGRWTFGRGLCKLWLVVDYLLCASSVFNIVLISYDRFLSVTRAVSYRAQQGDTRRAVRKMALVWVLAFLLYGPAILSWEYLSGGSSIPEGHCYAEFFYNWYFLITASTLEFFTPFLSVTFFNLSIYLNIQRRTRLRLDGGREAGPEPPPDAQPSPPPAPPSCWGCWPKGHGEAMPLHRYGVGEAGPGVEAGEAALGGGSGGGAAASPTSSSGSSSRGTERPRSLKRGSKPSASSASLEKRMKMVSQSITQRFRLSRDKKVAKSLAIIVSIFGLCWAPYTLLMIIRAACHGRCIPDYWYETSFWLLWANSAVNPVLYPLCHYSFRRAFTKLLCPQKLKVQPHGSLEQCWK
# Chain of rat Opioid Receptor, Non-selective Sodium (Na+) Binding, Oprm1 (gene 25601) (P33535 whole entry, looked up): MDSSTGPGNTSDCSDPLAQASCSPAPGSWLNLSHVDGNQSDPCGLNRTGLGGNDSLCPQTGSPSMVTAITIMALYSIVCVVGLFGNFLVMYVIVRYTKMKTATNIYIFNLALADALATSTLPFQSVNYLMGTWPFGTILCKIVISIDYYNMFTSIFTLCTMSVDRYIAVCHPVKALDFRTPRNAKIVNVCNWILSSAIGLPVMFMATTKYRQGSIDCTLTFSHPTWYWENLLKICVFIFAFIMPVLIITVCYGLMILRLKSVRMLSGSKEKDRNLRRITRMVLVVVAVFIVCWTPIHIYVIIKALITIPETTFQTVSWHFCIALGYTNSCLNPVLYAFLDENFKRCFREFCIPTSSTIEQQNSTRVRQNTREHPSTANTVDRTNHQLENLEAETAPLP
# Chain of human Neonicotinoid receptor (NNR), CHRNA2 (gene 1135) (Q15822 whole entry, looked up): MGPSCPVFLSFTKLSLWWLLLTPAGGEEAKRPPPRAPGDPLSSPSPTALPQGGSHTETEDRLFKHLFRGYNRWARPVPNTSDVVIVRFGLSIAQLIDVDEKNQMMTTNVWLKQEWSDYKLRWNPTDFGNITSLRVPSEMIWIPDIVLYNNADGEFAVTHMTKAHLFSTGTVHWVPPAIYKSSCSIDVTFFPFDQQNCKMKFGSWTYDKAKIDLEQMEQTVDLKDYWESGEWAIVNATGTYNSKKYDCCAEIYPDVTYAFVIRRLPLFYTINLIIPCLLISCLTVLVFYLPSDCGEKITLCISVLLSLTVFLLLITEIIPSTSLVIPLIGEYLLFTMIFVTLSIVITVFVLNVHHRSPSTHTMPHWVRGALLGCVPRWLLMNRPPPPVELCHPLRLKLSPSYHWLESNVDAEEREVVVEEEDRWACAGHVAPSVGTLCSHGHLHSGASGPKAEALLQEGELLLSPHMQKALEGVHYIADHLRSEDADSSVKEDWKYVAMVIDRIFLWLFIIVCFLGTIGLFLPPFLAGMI
compound,measurement,setting,value
CNC(=O)ON=C(C)SC,AC50,[1],44.1 µM (active)
CSc1nnc(C(C)(C)C)c(=O)n1N,outcome,[2],inactive
CC1=NNC(=O)N(/N=C/c2cccnc2)C1,outcome,[3],inactive
Cc1cc(C2CC2)nc(Nc2ccccc2)n1,outcome,[4],inactive
CCCSP(=O)(OCC)SCCC,outcome,[5],inactive
CCOP(=S)(OCC)Oc1cc(C)nc(C(C)C)n1,outcome,[3],inactive
N#CSCSC#N,AC50,[6],9.77 µM (active)
same,outcome,[7],inactive
CC(C)=CC1C(C(=O)OCN2C(=O)C3=C(CCCC3)C2=O)C1(C)C (centres undefined),outcome,[7],inactive
